# The campaign covered roughly 69,000 compounds. About 1,000 (1.4%) showed an effect of 50% or more. This excerpt belongs to a sample that is enriched for strong results.
# Tested on: Leishmania donovani
# Assay: Leishmania intramacrophage assay
# Format: functional, organism-based
# Design: scale not given: in the data most compounds retested in dose-response had high values
structure (smiles),measurement,setting,value
CCc1nnc2n1CCN(C(=O)c1nc(-c3ccco3)sc1C)C2,Percent Effect,30 µM,1.353%
O=C(O)C(F)(F)F.O=C(c1ccoc1)N1C[C@@H]2OCCN(c3ncccn3)[C@@H]2C1,Percent Effect,"30.3 µM, […]",10.14%
CCc1nccn1-c1nccnc1C1CCCN(C(=O)COC)C1 (configuration not stated),Percent Effect,"30.3 µM, […]",11.67%
Cc1cc(=O)[nH]c(NCCNC(=O)C(c2ccc(F)cc2)N(C)C)n1 (configuration not stated),Percent Effect,"30 µM, 30.03 µM",-13%
OCC1(NCc2cnc(-c3cccs3)s2)CCOCC1,Percent Effect,"30.3 µM, […]",16.11%
O=C(C1CC=CC1)N1CCC2(CCC(=O)N2Cc2cccc(F)c2)CC1,Percent Effect,"30.3 µM, […]",15.71%
CCOc1ccc(Cl)c(C(=O)NC(Cc2ccccc2)C(N)=O)n1 (configuration not stated),Percent Effect,"30.3 µM, […]",6.553%
CN(C)S(=O)(=O)CCCOc1cccc(-n2ccnc2)c1,Percent Effect,"30.3 µM, […]",-0.5544%
CN(C)C[C@@H]1CN(C2CCN(c3ccc(Cl)cc3)CC2)C[C@@H]1CO,Percent Effect,"30.3 µM, […]",93.76%
Cc1ccc(N2CCC(N3C[C@@H](CN(C)C)[C@@H](CO)C3)CC2)cc1,Percent Effect,"30.3 µM, […]",38.77%
CNC(=O)CN(C)C1CCN(c2ccc(Cl)cc2)CC1,Percent Effect,"30.3 µM, […]",24.19%
OC(COCc1cccs1)Cn1cc(Cl)cn1 (configuration not stated),Percent Effect,"30.3 µM, […]",11.71%
CC(C)N1CCN(C(=O)c2csc3nc(-c4ccc(Cl)cc4)cn23)CC1,Percent Effect,"30.3 µM, […]",11.51%
CCC1CN(C(=O)c2csc3nc(-c4ccc(Cl)cc4)cn23)CCN1 (configuration not stated),Percent Effect,"30.3 µM, […]",94.25%
O=C(c1csc2nc(-c3ccc(Cl)cc3)cn12)N1CCCC(CO)C1 (configuration not stated),Percent Effect,"30.3 µM, […]",-3.231%
CN(CC1CCOCC1)C(=O)NCCCN1CCCCC1,Percent Effect,"30.3 µM, […]",19.46%
O=C(c1ccncc1)N1CCC(c2nc(O)cc(-c3cccnc3)n2)C1 (configuration not stated),Percent Effect,"30 µM, 30.03 µM",-2.25%
CN(C)CC1(O)CCN(C(=O)Cc2ccc(Cl)c(Cl)c2)C1 (configuration not stated),Percent Effect,"30.3 µM, […]",1.329%
Cc1cc2occ(CC(=O)N3CCC(O)(CN(C)C)C3)c2cc1Cl (configuration not stated),Percent Effect,"30.3 µM, […]",50.58%
Cc1cc2occ(CC(=O)N3CCC4(CCCN(C)C4=O)C3)c2cc1Cl (configuration not stated),Percent Effect,"30.3 µM, […]",10.63%
O=C(O)[C@@H]1CCN(C(=O)Cc2ccccn2)[C@@H]1c1ccc(F)cc1,Percent Effect,"30.3 µM, […]",8.228%
CCO[C@H]1C[C@@H](O)C12CCN(C(=O)CC(F)(F)F)CC2,Percent Effect,"30.3 µM, […]",-0.6132%
COCCNC(=O)c1sc2ccccc2c1C1CCC(CN)CC1.Cl (configuration not stated),Percent Effect,"30.3 µM, […]",18.8%
Cl.NCC1CCC(c2c(C(=O)NCCO)sc3ccccc23)CC1 (configuration not stated),Percent Effect,"30.3 µM, […]",15.08%
CN(C)CCNC(=O)c1sc2ccccc2c1C1CCC(CN)CC1.Cl (configuration not stated),Percent Effect,"30.3 µM, […]",63.37%
COCc1cccc(NS(=O)(=O)c2cc(C(=O)O)cs2)c1,Percent Effect,"30 µM, 30.03 µM",36.6%
CCNc1ncc2c(n1)CN(c1ccc(OC(F)(F)F)cc1)C2=O,Percent Effect,"30.3 µM, […]",23.96%
OC1(CNCc2ccc(F)c(C(F)(F)F)c2)CCOC1 (configuration not stated),Percent Effect,"30.3 µM, […]",25.18%
OC1(CNCc2ccc(F)c(C(F)(F)F)c2)CCSCC1,Percent Effect,"30.3 µM, […]",40.38%
CN1CCC(O)(CNCc2ccc(F)c(C(F)(F)F)c2)CC1,Percent Effect,"30.3 µM, […]",85.74%
CC(C)N1CCN(c2ccc3ccc(C(=O)NC4CCCC4)cn23)CC1.O=C(O)C(F)(F)F,Percent Effect,"30.3 µM, […]",37.85%
N#Cc1cc(F)c(NCCCOCC2CCOC2)c(F)c1 (configuration not stated),Percent Effect,"30.3 µM, […]",29.08%

# Source: ChEMBL document CHEMBL3988442, “University of Dundee, Small-Polar-MMV Screening Library” (2021)
